PubChem BioAssay AID1903 (Southern Research Specialized Biocontainment Screening …, 2009)
Out of some 310,000 compounds screened, about 1,200 (0.39%) were called active. The rule behind the calls is not given here. Not all results are given here. Entries with a potency or affinity are not part of this list.

molecular target: Large T antigen (Simian virus 40) (UniProt P03070); assay: SV40 large T antigen inhibitors, biochemical (AID 1903); conditions: SV40 large T antigen ATPase/helicase inhibition assay; at 20 µM; hits give high values
Sequence (P03070 whole entry, looked up): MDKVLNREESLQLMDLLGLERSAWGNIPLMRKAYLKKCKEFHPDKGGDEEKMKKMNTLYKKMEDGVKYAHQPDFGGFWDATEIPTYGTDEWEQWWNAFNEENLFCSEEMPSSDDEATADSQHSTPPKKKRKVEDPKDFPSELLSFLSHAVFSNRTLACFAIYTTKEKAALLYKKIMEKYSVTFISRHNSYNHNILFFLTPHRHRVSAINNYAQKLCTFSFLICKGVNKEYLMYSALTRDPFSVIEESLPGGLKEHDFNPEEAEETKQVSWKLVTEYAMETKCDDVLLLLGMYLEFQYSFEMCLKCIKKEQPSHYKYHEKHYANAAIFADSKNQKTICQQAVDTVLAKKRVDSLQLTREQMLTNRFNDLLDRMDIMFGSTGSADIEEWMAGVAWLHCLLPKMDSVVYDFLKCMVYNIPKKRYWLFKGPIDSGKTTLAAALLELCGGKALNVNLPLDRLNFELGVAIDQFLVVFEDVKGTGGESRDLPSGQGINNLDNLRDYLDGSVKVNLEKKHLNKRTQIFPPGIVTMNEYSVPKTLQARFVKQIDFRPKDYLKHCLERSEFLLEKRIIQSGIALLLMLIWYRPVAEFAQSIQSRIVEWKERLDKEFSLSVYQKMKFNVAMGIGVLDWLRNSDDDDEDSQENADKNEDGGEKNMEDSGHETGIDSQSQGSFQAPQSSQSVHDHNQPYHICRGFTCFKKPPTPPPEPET

inhibition, inactive:
CC(C)CSc1nc2ccccc2[nH]1 4.9%
CC(NC(=O)c1cccnc1)C(=O)N1CCCCC1 (stereo unspecified) 11.9%
CC1CC1c1ccc(/C=C(\C#N)C(=O)Nc2ccccc2Cl)o1 (stereo unspecified) 19.3%
O=C(Cn1c(O)c(/C=C2\C=Nc3ccc(Br)cc32)sc1=O)N1CCCC1 2.37%
O=C(Nc1ccccc1F)c1ccc(CN2CCc3ccccc3C2)cc1 -1.04%
CC(C)c1cccc(C(C)C)c1NC(=O)CN1C(=O)NC2(CCCC2)C1=O 1.52%
c1ccc(C(c2ccccc2)N2CCN(C(c3ccccn3)c3nnnn3C3CCCC3)CC2)cc1 (stereo unspecified) -0.29%
CC(C)(C)n1nnnc1C(c1ccncc1)N1CCCCCC1 (stereo unspecified) 17.8%
CCC(C)(C)n1nnnc1C(c1ccc2ncccc2c1)N1CCCCCC1 (stereo unspecified) 3.78%
CCC(C)(C)n1nnnc1C(c1ccc2ncccc2c1)N1CCN(c2nc3ccccc3s2)CC1 (stereo unspecified) 9.88%
c1cc(C(c2nnnn2C2CCCC2)N2CCOCC2)ccn1 (stereo unspecified) 4.22%
c1ccc(C(c2nnnn2C2CCCC2)N2CCCCCC2)nc1 (stereo unspecified) 4.88%
c1ccc(C(c2nnnn2C2CCCC2)N2CCN(c3ccccc3)CC2)cc1 (stereo unspecified) 11.2%
CC(C)(C)n1nnnc1C(c1cccnc1)N1CCN(c2ccccc2)CC1 (stereo unspecified) 3.3%
Cc1nn(CC(=O)N/N=C/c2cccs2)c(C)c1[N+](=O)[O-] 11.7%
O=C(Nc1ccc(N2CCN(C(=O)c3ccccc3F)CC2)cc1)c1ncn[nH]1 8.25%
Cc1ccc2nc(Cl)c(/C=N/NC(=O)CN3CCOCC3)cc2c1 11.5%
COc1ccc(C(Nc2ccccn2)c2c(NC(=O)c3ccco3)sc(C)c2C)cc1 (stereo unspecified) 14.4%
Cc1cc(C)n(CC(=O)NC2CCCc3c2cnn3-c2ccc(C)c(C)c2)n1 (stereo unspecified) 2.04%
CC(C)C(CCN1C(=O)c2ccccc2C1=O)c1ccco1 (stereo unspecified) 16.2%
CCCN(C(=O)CCSc1ccc(F)cc1)c1c(N)n(Cc2ccccc2)c(=O)[nH]c1=O 5.85%
CCCCCCC(=O)Nc1nnc(CC)s1 4.74%
COc1ccc(CC(=O)N/N=C/c2sccc2C)cc1 4.71%
O=C(Nc1cccc2ccccc12)N1CC=CCC1 5.64%
CCOc1ccc(C(=O)NC(=S)Nc2ncccc2C)cc1[N+](=O)[O-] 5.78%
COc1ccc(-c2noc(N3CCCC(C(=O)Nc4ccc(F)cc4F)C3)n2)cc1 (stereo unspecified) 5.72%
